# PubChem BioAssay (NCATS)
# Records with an inconclusive call do not appear. A call without a number means that no potency is given here. Activity calls are given as the source filed them. The call rests on the fitted dose curve; in most records, active means well fitted inhibition curve with a large enough effect in the signal ratio, with a control signal flat (not every such curve was filed as active); inconclusive means small, poorly fitted or top-dose-only effect, or effect the other way, or a change in a side signal; inactive means flat fitted curve, though single readings scatter; the % refers to the signal ratio.
# Test: qHTS Assay for Identification of Small Molecule Antagonists for NFkB Signaling Pathway (AID 895)
# Conditions: NFkB beta-lactamase reporter cells, FRET ratio 460/530, stimulated with 10 pM TNF alpha; series mostly up to 38.3 µM
# Protocol: NIH Molecular Libraries Screening Centers Network [MLSCN]
# NIH Chemical Genomics Center [NCGC]
# The TNF alpha/NFkB signaling pathway was assayed in NFkB-bla cells (Invitrogen), a ME-180 cervical carcinoma line containing a stably integrated beta-lactamase reporter gene controlled by a NFkB response element. […] The assay was screened at the EC50 of TNF alpha activation to identify inhibitors of TNF alpha/NFkB signaling.
# NCGC Assay Protocol Summary:
# Cells were trypsinized, washed in assay medium (AM, OPTI MEM with 0.5% fetal bovine serum, 0.1 mM nonessential amino acids, 1 mM sodium pyruvate, 10mM HEPES pH 7.3, 100U/ml penicillin, and 100 ug/ml streptomycin) and plated at 1000 cells/5 uL/well into black clear-bottom 1536 well plates. After an overnight incubation at 37 C and 5% CO2, 23 nL of compound were delivered by a pin tool, 1 uL of TNF alpha (10 pM final concentration in AM) was added and plates were incubated at 37 C for 5 hrs. One uL of LiveBLAzerTM detector mix (Invitrogen) was added, the plates incubated at room temperature for 2 hrs, and fluorescence intensity at 460 and 530 nm emission was measured at 405 nm excitation by an Envision (Perkin Elmer).
# Potency means the concentration at half of the fitted maximal effect.
row,Structure (SMILES),Potency
1,NS(=O)(=O)c1cc2c(cc1Cl)N[C@@H]([C@@H]1C[C@@H]3C=C[C@H]1C3)NS2(=O)=O,inactive
2,COc1cccc(OC)c1OCCNC[C@@H]1COc2ccccc2O1,inactive
3,C[C@@](N)(C(=O)O)c1ccc(C(=O)O)cc1,inactive
4,C[C@@H]1C[C@@H]2[C@H]3CCC4=CC(=O)C=C[C@]4(C)[C@]3(F)[C@@H](O)C[C@@]2(C)[C@@]1(O)C(=O)CO,0.01 µM (active)
5,CC(C)NC[C@H](O)c1ccc(NS(C)(=O)=O)cc1,inactive
6,Cc1cccc([C@@H]2CN(C)CCc3c2cc(O)c(O)c3Cl)c1,inactive
7,C[C@@H]1CCN=C(N)S1,inactive
8,CN1CCN2c3ccccc3Cc3ccccc3[C@@H]2C1,inactive
9,Fc1cccc(/C=N\N=C/c2cccc(F)c2)c1,inactive
10,NCCCCCCNS(=O)(=O)c1cccc2c(Cl)cccc12,inactive
11,CC(C)(C)NC[C@H](O)COc1cccc2[nH]c(=O)[nH]c12,inactive
12,CNC(=O)Oc1ccc2c(c1)[C@@]1(C)CCN(C)[C@@H]1N2C,inactive
13,S=C(S)O[C@@H]1C[C@@H]2C[C@H]1[C@@H]1CCC[C@H]21,inactive
14,O=C1CC[C@H](N2C(=O)c3ccccc3C2=O)C(=O)N1,inactive
15,CCCCCCCCCCCCC/C=C\[C@@H](O)[C@@H](N)CO,inactive
16,N[C@H](CCC(=O)N[C@H](CSN=O)C(=O)NCC(=O)O)C(=O)O,inactive
17,COCCOC(=O)C1=C(C)NC(C)=C(C(=O)OC(C)C)[C@@H]1c1cccc([N+](=O)[O-])c1,7.08 µM (active)
18,N[C@]1(C(=O)O)CCc2cc(C(=O)O)ccc21,inactive
